Data from PubChem BioAssay (NCATS).
Several values for one entry are separate records, joined by “and”; a condition that tells them apart may be missing. Identical values can stand only once. Records with an inconclusive call do not appear. Entries that show only a call come without a potency. Activity calls are given as the source filed them. Calls follow the shape of the dose curve; as a rule, active = well fitted curve in the direction sought with a large enough effect; inconclusive = small, poorly fitted or top-dose-only effect, or another doubt; inactive = no such curve, though single readings can be large; an effect the other way counts as inactive or inconclusive.

Experiments:
[1] = qHTS of pediatric cancer cell lines to identify multiple opportunities for drug repurposing: Primary screen for A673 cells (AID 1347092); details: A673 Ewing sarcoma viability, CellTiter-Glo ATP luminescence, 48 h; series mostly up to 46 µM; also: nearly all actives have a fitted effect of over 45% in size
Summary of the method: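 48 h compound exposure, A673, 500-1,000 cells/well, 37 degrees C/5% CO2. MIPE: 11-point, 0.78 nM-46 µM; NPC: 8-point, 0.59 nM-46 µM (final). Readout CellTiter-Glo luminescence after 15 min RT.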

[2] = qHTS of pediatric cancer cell lines to identify multiple opportunities for drug repurposing: Primary screen for BT-37 cells (AID 1347094); details: BT-37 viability, CellTiter-Glo luminescence, 48 h; series mostly up to 57.3 µM
Summary of the method: (§1)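 Following a 5-hour attachment period, cells at 500-1,000/well received compounds and were cultured for 48 hours. CellTiter-Glo was added and luminescence read to estimate viable, metabolically active cells.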

[3] = qHTS of pediatric cancer cell lines to identify multiple opportunities for drug repurposing: Primary screen for NB-EBc1 cells (AID 1347095); details: NB-EBc1 neuroblastoma viability, CellTiter-Glo luminescence, 48 h; series mostly up to 46 µM
Summary of the method: as §1

[4] = qHTS of pediatric cancer cell lines to identify multiple opportunities for drug repurposing: Primary screen for U-2 OS cells (AID 1347096); details: U-2 OS viability, CellTiter-Glo luminescence, 48 h; series mostly up to 46 µM; also: nearly all actives have a fitted effect of over 50% in size
Summary of the method: (§2)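 Cells (500-1,000/well) in growth media were settled 5 h at 37 degrees C, then given compounds for 48 h. Viability was read as CellTiter-Glo luminescence. Primary runs used MIPE at 11 points (0.78 nM-46 µM) and NPC at 8 points (0.59 nM-46 µM); follow-ups used 11 points.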

[5] = qHTS of pediatric cancer cell lines to identify multiple opportunities for drug repurposing: Primary screen for Saos-2 cells (AID 1347097); details: Saos-2 viability, CellTiter-Glo ATP luminescence, 48 h; series mostly up to 46 µM; also: nearly all actives have a fitted effect of over 40% in size
Summary of the method: as §1

[6] = qHTS of pediatric cancer cell lines to identify multiple opportunities for drug repurposing: Primary screen for SK-N-SH cells (AID 1347098); details: SK-N-SH viability, CellTiter-Glo luminescence, 48 h; series mostly up to 57 µM; also: nearly all actives have a fitted effect of over 65% in size
Summary of the method: (§3)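 Cells (500-1,000/well) rested 5 h, then received compounds for 48 h; metabolically active cells were measured by CellTiter-Glo luminescence. Final concentrations spanned up to 46 µM (MIPE, 11-point) or 0.59 nM-46 µM (NPC, 8-point) in primary screens, 11-point in follow-ups.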

[7] = qHTS of pediatric cancer cell lines to identify multiple opportunities for drug repurposing: Primary screen for NB1643 cells (AID 1347099); details: NB1643 neuroblastoma viability, CellTiter-Glo luminescence, 48 h; series mostly up to 46 µM; also: nearly all actives have a fitted effect of over 50% in size
Summary of the method: as §1

[8] = qHTS of pediatric cancer cell lines to identify multiple opportunities for drug repurposing: Primary screen for LAN-5 cells (AID 1347100); details: LAN-5 neuroblastoma viability, CellTiter-Glo luminescence, 48 h; series mostly up to 46 µM
Summary of the method: as §2

[9] = qHTS of pediatric cancer cell lines to identify multiple opportunities for drug repurposing: Primary screen for BT-12 cells (AID 1347101); details: BT-12 viability, CellTiter-Glo luminescence, 48 h; series mostly up to 57.3 µM; also: nearly all actives have a fitted effect of over 25% in size
Summary of the method: as §3

[10] = qHTS of pediatric cancer cell lines to identify multiple opportunities for drug repurposing: Primary screen for SK-N-MC cells (AID 1347093); details: SK-N-MC viability, CellTiter-Glo luminescence, 48 h; series mostly up to 46 µM
Summary of the method: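 Metabolically active cells were quantified by ATP-dependent luminescence (CellTiter-Glo, 15 min at room temperature) following 48 h treatment. Cells had been plated at 500-1,000 per well and settled for 5 h beforehand.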
Potency is read from the fitted curve at half-maximal effect.

| SMILES | Potency [1] | Potency [2] | Potency [3] | Potency [4] | Potency [5] | Potency [6] | Potency [7] | Potency [8] | Potency [9] | Potency [10] |
| --- | --- | --- | --- | --- | --- | --- | --- | --- | --- | --- |
| Cc1onc(-c2ccccc2Cl)c1C(=O)N[C@@H]1C(=O)N2[C@@H]1SC(C)(C)[C@@H]2C(=O)O | inactive | inactive | inactive | inactive | inactive | inactive | inactive | inactive | inactive |  |
| CC1(C)[C@H](C(=O)O)N2C(=O)C[C@H]2S1(=O)=O | inactive | inactive | inactive | inactive | inactive | inactive |  | inactive | inactive |  |
| CCCN[C@H]1CCc2nc(N)sc2C1 | inactive | inactive | inactive | inactive | inactive | inactive | inactive | inactive | inactive |  |
| O=C(O)CCn1c2c(c3ccccc31)C[C@H](NS(=O)(=O)c1ccc(F)cc1)CC2 | inactive | inactive | inactive | inactive | inactive | inactive |  | inactive | inactive |  |
| OC(Cn1cncn1)(Cn1cncn1)c1ccc(F)cc1F | inactive | inactive | inactive | inactive | inactive | inactive |  | inactive | inactive |  |
| COc1cc(NCc2ccc3nc(N)nc(N)c3c2C)cc(OC)c1OC | 3.72 µM (active) and 168 nM (active) | 1.53 µM (active) and 69.2 nM (active) | 3.72 µM (active) | 3.72 µM (active) | 11.8 µM (active) |  | 14.8 µM (active) | 16.6 µM (active) | 2.17 µM (active) and 55 nM (active) |  |
| Nc1ccc(S(=O)(=O)Nc2ccccn2)cc1 | inactive | inactive | inactive | inactive | inactive | inactive | inactive | inactive | inactive |  |
| COc1cccc(N(C)C(=S)Oc2ccc3c(c2)CCCC3)n1 | inactive | inactive | inactive | inactive | inactive | inactive |  | inactive |  |  |
| Cn1c(=O)c2c(ncn2CC(O)CO)n(C)c1=O (stereo not given) | inactive | inactive | inactive | inactive | inactive | inactive |  | inactive | inactive |  |
| Nc1nc(N)nc(-c2cc(Cl)ccc2Cl)n1 | inactive | inactive | inactive | inactive | inactive | inactive |  | inactive | inactive |  |
| CC(=O)CC(c1ccccc1)c1c(O)c2ccccc2oc1=O (stereo not given) | inactive | inactive | inactive | inactive | inactive | inactive | inactive | inactive | inactive |  |
| CC1=CC(=O)c2ccccc2C1=O | 13.3 µM (active) and 14.8 µM (active) | inactive | 7.43 µM (active) | inactive | 18.7 µM (active) | 21.7 µM (active) |  | 16.8 µM (active) and 23.5 µM (active) | inactive |  |
| COC(=O)Nc1nc2ccc(S(=O)c3ccccc3)cc2[nH]1 (stereo not given) | 841 nM (active) and 9.35 µM (active) | 1.55 µM (active) | 473 nM (active) and 8.33 µM (active) |  | 8.33 µM (active) | 1.54 µM (active) and 19.2 µM (active) |  | 944 nM (active) and 11.8 µM (active) | 2.46 µM (active) |  |
| CCCCCCNC(=O)n1cc(F)c(=O)[nH]c1=O |  |  | 2.99 µM (active) and 4.18 µM (active) | inactive | inactive |  | 5.9 µM (active) | 7.5 µM (active) and 9.35 µM (active) |  |  |
| COC(=O)Nc1nc2ccc(C(=O)c3ccccc3)cc2[nH]1 | 106 nM (active) and 935 nM (active) | 347 nM (active) and 2.43 µM (active) | 0.188 µM (active) |  | 66.8 nM (active) and 662 nM (active) | 8.57 µM (active) |  | 0.469 µM (active) | 347 nM (active) and 2.43 µM (active) |  |
| Nc1nc(N)c2nc(CNc3ccc(C(=O)NC(CCC(=O)O)C(=O)O)cc3)cnc2n1 (stereo not given) |  | 0.0485 µM (active) |  | inactive | inactive |  | inactive |  | 0.0485 µM (active) | 0.0166 µM (active) |
| CNCC[C@H](Oc1cccc2ccccc12)c1cccs1 | 1.18 µM (active) |  | inactive | inactive |  | 19.4 µM (active) and 5.41 µM (active) |  | inactive |  |  |
| Cc1c(-c2ccc(O)cc2)n(Cc2ccc(OCCN3CCCCCC3)cc2)c2ccc(O)cc12 | inactive | inactive |  | inactive |  | inactive | inactive |  |  |  |
| CCCc1nc(C)c2c(=O)[nH]c(-c3cc(S(=O)(=O)N4CCN(CC)CC4)ccc3OCC)nn12 |  |  |  |  |  |  |  |  | 12.2 µM (active) |  |
| CCOC(=O)[C@H](CCc1ccccc1)N[C@H]1CCc2ccccc2N(CC(=O)O)C1=O |  |  |  | inactive |  | 24.1 µM (active) |  |  | 27.3 µM (active) |  |
| Cc1nnc(NS(=O)(=O)c2ccc(N)cc2)s1 |  |  |  | inactive | inactive |  |  |  | inactive | 0.833 µM (active) |
| CCCCc1oc2ccc(NS(C)(=O)=O)cc2c1C(=O)c1ccc(OCCCN(CCCC)CCCC)cc1 | 1.18 µM (active) | 17.2 µM (active) and 27.6 µM (active) |  |  | 18.7 µM (active) and 23.7 µM (active) | 27.1 µM (active) and 17.2 µM (active) |  | 11.8 µM (active) and 18.8 µM (active) | 19.3 µM (active) and 12.3 µM (active) |  |
| S=P(N1CC1)(N1CC1)N1CC1 | 23.5 µM (active) |  | 1.05 µM (active) | inactive |  | inactive | 0.0935 µM (active) | 18.7 µM (active) | inactive |  |
